Measurements: PubChem BioAssay (EPA / NIEHS)
Where “and” joins values, the source holds several entries; their conditions need not be identical. Equal entries are not always repeated. Inconclusive results are not listed. More than one record can exist for a structure, and the calls need not agree. Calls of active or inactive are those of the source. How the source made its calls, unless noted: active means hit-call score of the fitted dose curve at least 0.9, where 1 is the maximum; inactive means score below 0.9.

Columns and labels:
[1] = biological target: human RAR-related Orphan Receptor gamma (RORg), RORC (gene 6097) (UniProt P51449); assay: ATG_RORg_TRANS: Attagene TRANS-FACTORIAL HepG2 Assay for human RAR-related Orphan Receptor gamma (RORg) (AID 2283011; active means hit-call score of the fitted dose curve at least 0.9, where 1 is the maximum)
Outline: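 HepG2 cells transiently transfected with GAL4-UAS reporter units and chimeric RORg-Gal4 construct; after 24 h chemical exposure, reporter mRNA measured by RT-PCR with fluorescent capillary electrophoresis, gain of signal fitted against DMSO.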

[2] = biological target: human Vitamin D Receptor (VDR), VDR (gene 7421) (UniProt P11473); assay: ATG_VDR_TRANS: Attagene TRANS-FACTORIAL HepG2 Assay for human Vitamin D Receptor (VDR) (AID 2283022; active means hit-call score of the fitted dose curve at least 0.9, where 1 is the maximum)
Outline: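 HepG2 cells were transiently transfected with GAL4-UAS reporter units and a chimeric VDR-Gal4 construct, then dosed for 24 hours. Reporter mRNA was quantified by RT-PCR, fluorescent labeling, HpaI digestion and capillary electrophoresis; gain of signal analysed vs DMSO.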

[3] = biological target: human Retinoid X Receptor beta (RXRb), RXRB (gene 6257) (UniProt P28702); assay: ATG_RXRb_TRANS: Attagene TRANS-FACTORIAL HepG2 Assay for human Retinoid X Receptor beta (RXRb) (AID 2283013; active means hit-call score of the fitted dose curve at least 0.9, where 1 is the maximum)
Outline: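 Transfect HepG2 with GAL4-UAS multi-reporter constructs (chimeric NR-Gal4, TRANS format); dose compound 24 h; isolate RNA, RT-PCR, FAM primer extension, HpaI digest; quantify by capillary electrophoresis; positive direction vs DMSO.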

[4] = biological target: human Thyroid Receptor alpha (THRa1), THRA (gene 7067) (UniProt P10827); assay: ATG_THRa1_TRANS: Attagene TRANS-FACTORIAL HepG2 Assay for human Thyroid Receptor alpha (THRa1) (AID 2283014; active means hit-call score of the fitted dose curve at least 0.9, where 1 is the maximum)
Outline: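 HepG2 cells transiently transfected with chimeric NR-Gal4 and GAL4-UAS reporter units, dosed 24 h. Reporter mRNA quantified by RT-PCR, fluorescent labeling, HpaI digestion and capillary electrophoresis; gain-of-signal fit versus DMSO.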

[5] = biological target: Retinoic acid receptor RXR-alpha (Homo sapiens) (UniProt P19793); assay: ATG_RXRa_TRANS: Attagene TRANS-FACTORIAL HepG2 Assay for human Retinoid X Receptor alpha (RXRa) (AID 2283012; active means hit-call score of the fitted dose curve at least 0.9, where 1 is the maximum)
Outline: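 Transient transfection of human HepG2 with multiple GAL4-UAS reporter constructs; 24 h compound exposure; total RNA isolated, reverse-transcribed, PCR-amplified, 6-FAM labelled, HpaI-cut, resolved by capillary electrophoresis. Positive-direction fit versus DMSO.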

[6] = read-out: E-selectin (Homo sapiens) (UniProt P16581); assay: BSK_3C_Eselectin: BioMAP Diversity Plus: 3C Assay for Eselectin Biomarker Activity (AID 2283015); conditions: primary human endothelial cells (HUVEC); actives raise or lower the signal
Outline: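 Primary human umbilical vein endothelial cells (3C system), read 24 h after compound addition; E-selectin measured by ELISA. Bidirectional curve fitting against DMSO baseline; cytotoxicity by parallel SRB total-protein staining.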

[7] = read-out: Monocyte Chemoattractant Protein-1 (MCP1), CCL2 (gene 6347); assay: BSK_3C_MCP1: BioMAP Diversity Plus: 3C Assay for Monocyte Chemoattractant Protein-1 (MCP1) Biomarker Activity (AID 2283017); conditions: primary human endothelial cells (HUVEC); actives raise or lower the signal
Outline: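 Human umbilical vein endothelial cells (3C system) exposed to chemicals for 24 h; MCP-1 quantified by ELISA against the DMSO baseline with bidirectional fitting, and parallel SRB staining used to assess cytotoxicity.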

[8] = read-out: Monocyte Chemoattractant Protein-1 (MCP1), CCL2 (gene 6347); assay: BSK_4H_MCP1: BioMAP Diversity Plus: 4H Assay for Monocyte Chemoattractant Protein-1 (MCP1) Biomarker Activity (AID 2283018); conditions: primary human endothelial cells (HUVEC); actives raise or lower the signal
Outline: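 ELISA read-out of MCP-1 from human vascular endothelial primary cells taken at 24 hours after compound exposure. Activity was fitted in both directions relative to DMSO, which served as negative control.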

[9] = read-out: Interleukin-8 (IL8), CXCL8 (gene 3576); assay: BSK_3C_IL8: BioMAP Diversity Plus: 3C Assay for Interleukin-8 (IL8) Biomarker Activity (AID 2283020); conditions: primary human endothelial cells (HUVEC); actives raise or lower the signal
Outline: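 ELISA read-out of IL-8 from human umbilical vein endothelium, measured 24 h after chemical dosing. Activity is expressed relative to DMSO negative control, with both increases and decreases fitted.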

[10] = read-out: Monokine induced gamma interferon (MIG), CXCL9 (gene 4283); assay: BSK_3C_MIG: BioMAP Diversity Plus: 3C Assay for Monokine induced gamma interferon (MIG) Biomarker Activity (AID 2283021); conditions: primary human endothelial cells (HUVEC); actives raise or lower the signal;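 on AC50: MIG protein level measured by immunoassay in the treated endothelial cultures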
Outline: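 Read-out is ELISA detection of MIG on human umbilical vein endothelial cells, taken 24 h after dosing. Gain or loss of signal was scored relative to DMSO controls using bidirectional curve fitting.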

[11] = BSK_3C_Vis: BioMAP Diversity Plus: 3C Assay for Morphology Visualization (AID 2283025); conditions: primary human endothelial cells (HUVEC);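 further: fitted both ways so gain or loss versus DMSO counts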;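 on AC50: light microscopy image of cell morphology used as background control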
Outline: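 Chemicals were added to primary human umbilical vein endothelium, cells were incubated 24 h, and morphology was then visualized by light microscopy. Gain or loss of signal was fitted bidirectionally relative to DMSO.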

[12] = read-out: Pselectin, SELP (gene 6403); assay: BSK_4H_Pselectin: BioMAP Diversity Plus: 4H Assay for Pselectin Biomarker Activity (AID 2283026); conditions: primary human endothelial cells (HUVEC); actives raise or lower the signal
Outline: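 ELISA read-out of P-selectin on human umbilical vein endothelium after 24 h of dosing. Values derive from bidirectional fitting relative to DMSO. Parallel SRB protein staining flagged overt cytotoxicity.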

[13] = BSK_4H_SRB: Viability Assessment in the BioMAP Diversity Plus: 4H Assay (AID 2283027); conditions: primary human endothelial cells (HUVEC);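 further: cells exposed to compound for 24 h before staining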;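 on AC50: curves fitted both ways versus DMSO so AC50 may be loss or gain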
Outline: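 Human umbilical vein endothelial cells, 24 h after chemical dosing; total protein measured by 0.1% sulforhodamine B staining after 10% TCA fixation, read at 560 nm. Bidirectional fitting against DMSO.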

[14] = BSK_BE3C_SRB: Viability Assessment in the BioMAP Diversity Plus: BE3C Assay (AID 2283028); conditions: primary human bronchial epithelial cells;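 on AC50: fitted both ways so AC50 may mark signal gain or loss versus DMSO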
Outline: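 Human bronchial epithelial primary cells in confluent culture, 24 h after chemical dosing; total protein by 0.1% SRB staining after 10% TCA fixation, read at 560 nm. Bidirectional fitting versus DMSO baseline.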

[15] = read-out: Interleukin-1 alpha (IL1a), IL1A (gene 3552); assay: BSK_BE3C_IL1a: BioMAP Diversity Plus: BE3C Assay for Interleukin-1 alpha (IL1a) Biomarker Activity (AID 2283016); conditions: primary human bronchial epithelial cells; actives raise or lower the signal
Outline: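 BE3C primary human bronchial epithelium; cpd 24 h; IL-1a by ELISA; bidirectional fit vs DMSO; parallel SRB (0.1% SRB, 10% TCA fix, 560 nm) for cytotoxicity.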

[16] = read-out: Human Leukocyte Antigen - DR isotype (HLADR), HLA-DRA (gene 3122); assay: BSK_3C_HLADR: BioMAP Diversity Plus: 3C Assay for Human Leukocyte Antigen - DR isotype (HLADR) Biomarker Activity (AID 2283019); conditions: primary human endothelial cells (HUVEC); actives raise or lower the signal
Outline: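 HUVEC monoculture, HLA-DR measured by ELISA 24 h after chemical dosing. Fitted bidirectionally against DMSO baseline; parallel SRB staining assessed cytotoxicity, with 3C proliferation read by SRB at 48 h.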

[17] = read-out: Matrix Metallopeptidase 1 (MMP1), MMP1 (gene 4312); assay: BSK_BE3C_MMP1: BioMAP Diversity Plus: BE3C Assay for Matrix Metallopeptidase 1 (MMP1) Biomarker Activity (AID 2283024); conditions: primary human bronchial epithelial cells; actives raise or lower the signal
Outline: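 Human bronchial epithelial cells (BE3C system) exposed to compound for 24 h; MMP1 then quantified by ELISA. Activity was fitted in both directions relative to DMSO.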

[18] = read-out: Thrombomodulin, THBD (gene 7056); assay: BSK_3C_Thrombomodulin: BioMAP Diversity Plus: 3C Assay for Thrombomodulin Biomarker Activity (AID 2283029); conditions: primary human endothelial cells (HUVEC); actives raise or lower the signal
Outline: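 Read-out is ELISA of thrombomodulin on human umbilical vein endothelium 24 h after chemical dosing. Gain or loss of signal is scored relative to DMSO. Overt cytotoxicity is checked in parallel cultures by sulforhodamine B staining.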

[19] = BSK_3C_SRB: Viability Assessment in the BioMAP Diversity Plus: 3C Assay (AID 2283023); conditions: primary human endothelial cells (HUVEC);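 further: fitted both ways against DMSO so a hit may be signal rise or drop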
Outline: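 Human umbilical vein endothelial cells in the 3C system, treated 24 h. Total protein measured by 0.1% sulforhodamine B staining after 10% TCA fixation, read at 560 nm; bidirectional fit versus DMSO.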

Measured: AC50

human Vitamin D Receptor (VDR), VDR (gene 7421), sequence (P11473 whole entry, looked up, the tested form may be a part): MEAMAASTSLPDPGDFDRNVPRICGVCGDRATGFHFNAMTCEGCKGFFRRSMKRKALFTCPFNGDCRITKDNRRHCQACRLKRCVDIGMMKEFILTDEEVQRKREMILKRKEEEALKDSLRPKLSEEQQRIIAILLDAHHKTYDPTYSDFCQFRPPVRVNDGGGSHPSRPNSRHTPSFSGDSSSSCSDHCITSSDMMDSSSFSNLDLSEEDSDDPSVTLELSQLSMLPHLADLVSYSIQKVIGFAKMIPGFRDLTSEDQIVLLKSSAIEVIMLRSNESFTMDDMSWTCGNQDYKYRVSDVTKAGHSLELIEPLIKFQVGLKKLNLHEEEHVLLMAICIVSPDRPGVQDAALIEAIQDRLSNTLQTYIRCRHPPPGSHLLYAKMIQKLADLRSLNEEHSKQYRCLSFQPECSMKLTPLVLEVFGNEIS
E-selectin (Homo sapiens), sequence (P16581 whole entry, looked up): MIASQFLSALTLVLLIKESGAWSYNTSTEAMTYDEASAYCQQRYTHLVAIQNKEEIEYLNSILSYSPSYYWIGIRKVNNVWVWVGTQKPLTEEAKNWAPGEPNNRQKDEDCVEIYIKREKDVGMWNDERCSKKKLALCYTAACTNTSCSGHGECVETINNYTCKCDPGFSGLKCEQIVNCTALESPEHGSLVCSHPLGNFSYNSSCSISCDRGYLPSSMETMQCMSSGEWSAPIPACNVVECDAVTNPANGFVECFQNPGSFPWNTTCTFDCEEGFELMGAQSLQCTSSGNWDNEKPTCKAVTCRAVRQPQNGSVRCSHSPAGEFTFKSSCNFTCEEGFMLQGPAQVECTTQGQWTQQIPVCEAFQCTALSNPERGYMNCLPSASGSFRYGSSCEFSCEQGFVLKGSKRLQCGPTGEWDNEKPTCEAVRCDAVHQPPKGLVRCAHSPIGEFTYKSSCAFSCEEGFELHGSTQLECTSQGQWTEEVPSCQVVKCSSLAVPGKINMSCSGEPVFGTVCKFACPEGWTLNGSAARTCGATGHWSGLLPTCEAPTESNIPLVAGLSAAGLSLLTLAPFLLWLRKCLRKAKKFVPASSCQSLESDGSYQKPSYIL
human Thyroid Receptor alpha (THRa1), THRA (gene 7067), sequence (P10827 whole entry, looked up, the tested form may be a part): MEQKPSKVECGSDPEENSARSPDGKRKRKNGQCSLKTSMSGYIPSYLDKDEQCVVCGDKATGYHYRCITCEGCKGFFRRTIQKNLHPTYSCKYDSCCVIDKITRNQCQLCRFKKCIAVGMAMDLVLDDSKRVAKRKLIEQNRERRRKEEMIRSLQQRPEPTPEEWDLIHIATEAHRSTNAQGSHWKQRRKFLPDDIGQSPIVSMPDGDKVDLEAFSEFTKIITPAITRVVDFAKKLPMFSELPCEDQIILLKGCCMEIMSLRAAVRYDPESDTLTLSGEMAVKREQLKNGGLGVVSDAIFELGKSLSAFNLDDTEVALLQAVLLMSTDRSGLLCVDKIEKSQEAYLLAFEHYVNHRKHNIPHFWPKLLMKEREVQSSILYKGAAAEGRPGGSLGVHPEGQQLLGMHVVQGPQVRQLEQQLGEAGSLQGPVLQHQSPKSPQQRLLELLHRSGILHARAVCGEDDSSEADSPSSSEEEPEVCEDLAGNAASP
Retinoic acid receptor RXR-alpha (Homo sapiens), sequence (P19793 whole entry, looked up, the tested form may be a part): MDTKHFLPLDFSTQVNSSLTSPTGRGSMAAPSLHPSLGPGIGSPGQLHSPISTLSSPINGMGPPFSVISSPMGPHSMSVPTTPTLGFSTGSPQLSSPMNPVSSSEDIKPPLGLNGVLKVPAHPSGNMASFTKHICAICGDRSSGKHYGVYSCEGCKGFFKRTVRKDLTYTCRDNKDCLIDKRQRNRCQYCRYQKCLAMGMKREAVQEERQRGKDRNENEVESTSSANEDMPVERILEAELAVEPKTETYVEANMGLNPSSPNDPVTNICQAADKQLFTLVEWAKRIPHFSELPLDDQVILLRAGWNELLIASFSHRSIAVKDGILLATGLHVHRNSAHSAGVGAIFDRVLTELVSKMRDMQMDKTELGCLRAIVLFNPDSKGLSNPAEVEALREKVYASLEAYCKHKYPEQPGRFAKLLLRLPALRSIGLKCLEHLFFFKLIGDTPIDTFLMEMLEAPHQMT
human RAR-related Orphan Receptor gamma (RORg), RORC (gene 6097), sequence (P51449 whole entry, looked up, the tested form may be a part): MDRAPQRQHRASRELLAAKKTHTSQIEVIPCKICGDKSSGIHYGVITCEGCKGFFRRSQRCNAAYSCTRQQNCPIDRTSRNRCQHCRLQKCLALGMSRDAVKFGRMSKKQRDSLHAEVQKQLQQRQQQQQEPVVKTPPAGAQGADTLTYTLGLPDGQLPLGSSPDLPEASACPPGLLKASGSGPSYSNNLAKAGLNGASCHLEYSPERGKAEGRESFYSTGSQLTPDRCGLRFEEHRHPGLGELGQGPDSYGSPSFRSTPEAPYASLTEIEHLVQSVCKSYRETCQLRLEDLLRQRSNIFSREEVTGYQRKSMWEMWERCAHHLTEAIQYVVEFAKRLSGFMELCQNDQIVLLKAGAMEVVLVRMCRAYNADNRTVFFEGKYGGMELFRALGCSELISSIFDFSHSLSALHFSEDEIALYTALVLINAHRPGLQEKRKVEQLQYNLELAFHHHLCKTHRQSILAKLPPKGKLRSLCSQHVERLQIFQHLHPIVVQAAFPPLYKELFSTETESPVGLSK
human Retinoid X Receptor beta (RXRb), RXRB (gene 6257), sequence (P28702 whole entry, looked up, the tested form may be a part): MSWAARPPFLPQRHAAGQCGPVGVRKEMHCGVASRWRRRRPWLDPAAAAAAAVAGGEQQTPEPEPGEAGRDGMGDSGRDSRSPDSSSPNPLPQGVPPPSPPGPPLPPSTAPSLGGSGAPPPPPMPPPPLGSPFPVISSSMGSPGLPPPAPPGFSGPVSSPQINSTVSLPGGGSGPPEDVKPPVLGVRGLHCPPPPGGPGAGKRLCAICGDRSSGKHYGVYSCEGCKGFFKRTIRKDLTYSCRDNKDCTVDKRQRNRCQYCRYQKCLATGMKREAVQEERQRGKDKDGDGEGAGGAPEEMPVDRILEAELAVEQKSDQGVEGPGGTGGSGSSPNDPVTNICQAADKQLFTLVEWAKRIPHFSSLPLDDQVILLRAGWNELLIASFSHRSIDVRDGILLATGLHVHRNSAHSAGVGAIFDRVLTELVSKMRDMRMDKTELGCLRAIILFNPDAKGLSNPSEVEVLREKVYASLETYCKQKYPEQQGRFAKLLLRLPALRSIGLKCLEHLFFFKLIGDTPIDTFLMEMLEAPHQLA

CCCC(=O)OCC(COC(=O)CCC)OC(=O)CCC
inactive: [1] | [2]

Cc1cccc(C)n1
inactive: [1] | [3] | [4] | [2]

Nc1cc([N+](=O)[O-])cc(Cl)c1O
not listed: [2] | [3] | [4] | [15] | [16] | [17] | [18] | [19]
inactive: all other assays above

CCn1c2ccccc2c2ccccc21
inactive: [5] | [4] | [2]
active: [3] 13.3 µM

CCN(CC)c1ccc2c(c1)Oc1cc(N(CC)CC)ccc1C21OC(=O)c2ccccc21
active: [7] 10 µM | [16] 10 µM | [9] 4.05 µM | [11] 19.9 µM
not listed: [2] | [3] | [4] | [5] | [19]
inactive: all other assays above

CC(C)(C)C(=O)C1C(=O)c2ccccc2C1=O
inactive: [1] | [3] | [4] | [2]

CC(C)Nc1ccc(NC(C)C)c2c1C(=O)c1ccccc1C2=O
inactive: [5] | [3] | [4] | [2]

OCCCCl
inactive: [5] | [3] | [4] | [2]

O=C(c1ccccc1)c1ccc(Cl)cc1
active: [3] 68.7 µM
inactive: [5] | [4] | [2]

O=C(Cl)c1ccc(Cl)cc1Cl
inactive: [1] | [4]

CCCCCCCCn1sc(Cl)c(Cl)c1=O
inactive: [1] | [2]

O=C1C=CC(=O)N1c1ccccc1
inactive: [1] | [4] | [2]

NCC(F)(F)C(F)(F)C(F)(F)C(F)(F)C(F)(F)C(F)(F)C(F)(F)C(F)(F)F
inactive: [5] | [3] | [4] | [6] | [15] | [7] | [8] | [9] | [10] | [2] | [19] | [17] | [12] | [13] | [14] | [18]
active: [7] 0.57 µM

CCCCCCCCCc1ccc(OCCO)cc1
inactive: [5] | [3] | [4] | [2]

CC(C)(C)c1cc(Cc2cc(C(C)(C)C)c(O)c(C(C)(C)C)c2)cc(C(C)(C)C)c1O
inactive: [5] | [4] | [2]
active: [3] 15.7 µM

Cc1ccc(O)cn1
inactive: [1] | [5] | [2]

CC(C)CCCC(C)CCO (stereo not drawn)
active: [6] 36.8 µM | [7] 30.2 µM | [8] 35.3 µM | [11] 39.6 µM | [12] 31.2 µM | [13] 28.8 µM | [14] 7.28 µM
inactive: [1] | [3] | [9] | [10] | [2] | [17]

CCN(CC)c1ccc(C=O)c(O)c1
not listed: [4] | [5] | [15] | [16] | [19]
inactive: all other assays above

NCC(F)(F)C(F)(F)C(F)(F)C(F)(F)C(F)(F)C(F)(F)F
not listed: [4] | [5] | [11] | [15] | [16] | [17]
inactive: all other assays above

Cc1ccc2c(c1)OCC(=O)CO2
inactive: [1] | [2]

OCCCc1cccnc1
inactive: [1] | [3] | [4] | [2]

CC(=O)C=O
inactive: [1] | [4]

CCN=c1cc2oc3cc(NCC)c(C)cc3c(-c3ccccc3C(=O)OCC)c-2cc1C
inactive: [1] | [3] | [4] | [2]

O=C1OC(=O)c2ccc3c4c(ccc1c24)C(=O)OC3=O
inactive: [1] | [4]

C[Si](Cl)(Cl)CCC(F)(F)C(F)(F)C(F)(F)C(F)(F)C(F)(F)C(F)(F)F
not listed: [3] | [4] | [5] | [11] | [15] | [19]
inactive: all other assays above

CN1CN(C)CN(C)C1
inactive: [1] | [2]

CCN(CC)c1ccc(N=Nc2ccccc2)cc1
inactive: [5] | [3] | [4] | [6] | [10] | [2] | [14]
active: [15] 20 µM | [7] 30.6 µM | [8] 13.2 µM | [16] 11.5 µM | [9] 20 µM | [19] 12.1 µM | [11] 8.8 µM | [12] 11.3 µM | [13] 20 µM

OCCCC(F)(F)C(F)(F)C(F)(F)C(F)(F)C(F)(F)C(F)(F)C(F)(F)C(F)(F)F
active: [5] 23.8 µM | [3] 2.86 µM | [6] 27.4 µM and 50.6 µM | [7] 20.8 µM and 31.7 µM | [8] 45.5 µM and 46.7 µM | [9] 19.6 µM and 20.6 µM | [10] 50.9 µM and 52.6 µM | [17] 7.11 µM and 55.2 µM | [12] 32.3 µM and 24.1 µM | [13] 11.1 µM and 20.8 µM | [14] 51.9 µM and 48.7 µM
inactive: [4] | [2]

O=C=NCc1cccc(CN=C=O)c1
not listed: [1] | [2] | [15] | [16] | [18]
inactive: all other assays above
